Experimental data from publication PMC7862700, “An all-to-all approach to the identification of sequence-specific readers for epigenetic DNA modifications on cytosine”.

Key:
Assay in all cases: DAPPL (digital affinity profiling via proximity ligation, sequencing); 10 mM Tris-HCl pH 7.5, 50 mM NaCl, 1 mM DTT, 4% glycerol, room temperature, 30 min; GST-TFs on glutathione beads, 16-mer random dsDNA library, 0.1% formaldehyde crosslink after washing; high values mean tight binding
FEV = target: T1, FEV (Homo sapiens, UniProt Q99581 1-238); conditions: protein: recombinant; tags: N-terminal GST; dsDNA, one strand shown
T1 sequence: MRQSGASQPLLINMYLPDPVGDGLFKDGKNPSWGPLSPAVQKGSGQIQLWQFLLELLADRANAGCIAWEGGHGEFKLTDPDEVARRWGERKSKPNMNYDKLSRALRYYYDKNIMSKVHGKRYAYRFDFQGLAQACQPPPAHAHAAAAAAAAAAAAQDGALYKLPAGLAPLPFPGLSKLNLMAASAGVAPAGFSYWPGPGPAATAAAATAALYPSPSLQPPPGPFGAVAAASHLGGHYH
Method in brief: (§1)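 After expression in yeast as GST fusions, human transcription factors were bound to glutathione beads, DNA-barcoded and mixed with a tag-only sample. The pools were incubated with 200 nmole of a 16-mer random double-stranded DNA library in Tris/NaCl/DTT/glycerol buffer (30 min, room temperature), washed and crosslinked with 0.1% formaldehyde. Proximity ligation with BsaI/T4 ligase ran for 1 h at 37 °C, before PCR amplification and sequencing on an Illumina NextSeq500. Binding signal is a hexamer's read frequency for a factor divided by its frequency for the tag-only sample.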

ETV5 = ETV5 (Homo sapiens, UniProt P41161 1-510); conditions: protein: recombinant; tags: N-terminal GST; dsDNA, one strand shown
Sequence of ETV5 (P41161 whole entry): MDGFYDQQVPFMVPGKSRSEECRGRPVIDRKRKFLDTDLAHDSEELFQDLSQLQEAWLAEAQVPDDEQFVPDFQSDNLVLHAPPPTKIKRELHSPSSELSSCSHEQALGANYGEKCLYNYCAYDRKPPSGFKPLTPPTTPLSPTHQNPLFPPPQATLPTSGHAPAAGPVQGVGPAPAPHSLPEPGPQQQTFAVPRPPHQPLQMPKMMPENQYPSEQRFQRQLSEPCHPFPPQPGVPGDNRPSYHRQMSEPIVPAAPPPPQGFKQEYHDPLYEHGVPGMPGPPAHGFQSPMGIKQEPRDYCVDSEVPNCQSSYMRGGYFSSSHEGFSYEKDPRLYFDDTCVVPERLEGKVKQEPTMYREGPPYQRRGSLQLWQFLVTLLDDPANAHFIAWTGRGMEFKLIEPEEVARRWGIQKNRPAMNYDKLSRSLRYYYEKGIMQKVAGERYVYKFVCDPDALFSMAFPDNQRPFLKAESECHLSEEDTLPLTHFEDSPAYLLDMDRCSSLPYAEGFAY
Method in brief: as §1

HSF1 = HSF1 (Homo sapiens, UniProt Q00613 1-529); conditions: protein: recombinant; tags: N-terminal GST; chain copies: 3; dsDNA, one strand shown
Sequence of HSF1 (Q00613 whole entry): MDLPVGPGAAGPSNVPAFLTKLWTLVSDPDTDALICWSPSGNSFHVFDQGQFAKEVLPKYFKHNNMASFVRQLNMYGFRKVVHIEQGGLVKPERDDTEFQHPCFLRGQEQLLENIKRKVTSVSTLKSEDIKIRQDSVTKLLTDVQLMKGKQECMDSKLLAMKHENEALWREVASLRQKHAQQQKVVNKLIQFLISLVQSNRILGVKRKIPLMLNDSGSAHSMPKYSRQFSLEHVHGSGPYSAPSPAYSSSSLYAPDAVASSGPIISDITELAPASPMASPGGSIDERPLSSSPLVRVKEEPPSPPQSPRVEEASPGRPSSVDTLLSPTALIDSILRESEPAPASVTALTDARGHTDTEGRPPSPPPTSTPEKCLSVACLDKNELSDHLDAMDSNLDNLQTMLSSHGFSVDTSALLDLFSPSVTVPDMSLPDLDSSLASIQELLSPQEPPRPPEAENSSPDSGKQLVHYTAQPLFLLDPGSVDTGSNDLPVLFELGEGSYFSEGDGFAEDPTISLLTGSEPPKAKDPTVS
Method in brief: as §1

SPIC = target: T2, SPIC (Homo sapiens, UniProt Q8N5J4 1-248); conditions: protein: recombinant; tags: N-terminal GST; dsDNA, one strand shown
T2 sequence: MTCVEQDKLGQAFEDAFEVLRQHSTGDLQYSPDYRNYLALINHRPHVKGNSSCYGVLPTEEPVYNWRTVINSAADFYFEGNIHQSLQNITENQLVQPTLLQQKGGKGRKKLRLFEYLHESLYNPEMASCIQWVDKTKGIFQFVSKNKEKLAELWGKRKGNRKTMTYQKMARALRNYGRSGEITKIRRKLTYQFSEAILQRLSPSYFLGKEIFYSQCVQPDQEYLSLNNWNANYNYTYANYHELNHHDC
Method in brief: as §1

ELF4 = ELF4 (Homo sapiens, UniProt Q99607 1-663); conditions: protein: recombinant; tags: N-terminal GST; dsDNA, one strand shown
Sequence of ELF4 (Q99607 whole entry): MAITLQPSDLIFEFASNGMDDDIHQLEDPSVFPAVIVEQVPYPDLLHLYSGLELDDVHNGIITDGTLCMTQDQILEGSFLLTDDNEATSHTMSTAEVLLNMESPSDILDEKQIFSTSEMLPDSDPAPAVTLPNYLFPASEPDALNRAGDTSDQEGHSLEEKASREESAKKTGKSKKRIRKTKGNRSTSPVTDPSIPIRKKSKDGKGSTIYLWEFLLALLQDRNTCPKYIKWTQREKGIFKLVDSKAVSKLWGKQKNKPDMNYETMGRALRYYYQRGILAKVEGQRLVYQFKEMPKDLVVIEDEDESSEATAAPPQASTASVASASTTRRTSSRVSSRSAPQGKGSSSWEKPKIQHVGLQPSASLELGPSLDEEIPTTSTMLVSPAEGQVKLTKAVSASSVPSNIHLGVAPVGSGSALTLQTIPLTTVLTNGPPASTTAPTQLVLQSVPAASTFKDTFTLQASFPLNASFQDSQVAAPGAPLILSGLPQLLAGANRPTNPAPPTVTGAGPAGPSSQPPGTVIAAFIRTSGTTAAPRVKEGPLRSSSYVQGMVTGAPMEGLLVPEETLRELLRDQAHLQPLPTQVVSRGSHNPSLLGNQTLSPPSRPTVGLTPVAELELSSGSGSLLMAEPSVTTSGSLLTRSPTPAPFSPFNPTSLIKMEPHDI
Method in brief: as §1

ELK4 = target: T3, ELK4 (Homo sapiens, UniProt P28324-2 1-405); conditions: protein: recombinant; tags: N-terminal GST; dsDNA, one strand shown
T3 sequence: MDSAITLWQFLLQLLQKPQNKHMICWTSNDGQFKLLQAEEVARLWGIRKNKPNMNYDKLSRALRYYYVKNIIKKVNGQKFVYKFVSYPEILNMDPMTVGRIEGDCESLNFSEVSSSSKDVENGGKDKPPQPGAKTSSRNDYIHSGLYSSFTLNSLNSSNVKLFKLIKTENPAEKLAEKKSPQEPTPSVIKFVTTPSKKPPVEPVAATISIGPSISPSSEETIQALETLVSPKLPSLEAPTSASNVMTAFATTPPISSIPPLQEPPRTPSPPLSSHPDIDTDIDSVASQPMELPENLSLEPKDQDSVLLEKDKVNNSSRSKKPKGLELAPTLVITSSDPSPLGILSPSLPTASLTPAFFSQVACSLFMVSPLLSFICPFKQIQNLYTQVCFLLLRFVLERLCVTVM
Method in brief: as §1

ETV2 = target: T4, ETV2 (Homo sapiens, UniProt O00321 1-342); conditions: protein: recombinant; tags: N-terminal GST; dsDNA, one strand shown
T4 sequence: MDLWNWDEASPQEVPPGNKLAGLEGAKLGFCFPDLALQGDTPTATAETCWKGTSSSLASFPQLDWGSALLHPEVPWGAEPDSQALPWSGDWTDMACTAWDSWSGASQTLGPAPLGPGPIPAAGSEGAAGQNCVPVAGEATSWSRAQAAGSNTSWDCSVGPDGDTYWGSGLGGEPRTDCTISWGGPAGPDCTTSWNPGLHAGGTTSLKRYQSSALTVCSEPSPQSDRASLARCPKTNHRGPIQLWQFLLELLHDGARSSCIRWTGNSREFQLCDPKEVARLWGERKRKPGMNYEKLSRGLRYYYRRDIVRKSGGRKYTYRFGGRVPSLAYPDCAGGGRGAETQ
Method in brief: as §1

ELF3 = target: T5, ELF3 (Homo sapiens, UniProt P78545 1-371); conditions: protein: recombinant; tags: N-terminal GST; dsDNA, one strand shown
T5 sequence: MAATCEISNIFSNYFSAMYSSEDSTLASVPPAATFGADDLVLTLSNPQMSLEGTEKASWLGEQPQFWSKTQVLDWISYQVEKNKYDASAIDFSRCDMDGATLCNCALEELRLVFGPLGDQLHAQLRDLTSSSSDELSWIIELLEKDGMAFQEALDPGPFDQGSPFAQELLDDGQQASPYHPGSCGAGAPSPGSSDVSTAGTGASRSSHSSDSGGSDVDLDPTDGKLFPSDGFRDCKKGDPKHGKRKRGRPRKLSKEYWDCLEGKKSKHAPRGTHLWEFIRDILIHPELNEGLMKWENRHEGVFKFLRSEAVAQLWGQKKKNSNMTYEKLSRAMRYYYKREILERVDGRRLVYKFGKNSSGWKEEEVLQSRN
Method in brief: as §1

CRX = CRX (Homo sapiens, UniProt O43186 1-299); conditions: protein: recombinant; tags: N-terminal GST; dsDNA, one strand shown
Sequence of CRX (O43186 whole entry): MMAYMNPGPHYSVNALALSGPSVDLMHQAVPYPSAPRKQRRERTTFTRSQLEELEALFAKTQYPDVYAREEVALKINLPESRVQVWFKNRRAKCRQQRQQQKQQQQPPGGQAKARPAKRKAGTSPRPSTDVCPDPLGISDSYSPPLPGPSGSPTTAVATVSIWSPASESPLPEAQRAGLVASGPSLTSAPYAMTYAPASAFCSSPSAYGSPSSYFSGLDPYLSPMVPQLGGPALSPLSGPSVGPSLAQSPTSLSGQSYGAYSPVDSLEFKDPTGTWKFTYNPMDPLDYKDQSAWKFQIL
Method in brief: as §1

ETV1 = ETV1 (Homo sapiens, UniProt P50549 1-477); conditions: protein: recombinant; tags: N-terminal GST; dsDNA, one strand shown
Sequence of ETV1 (P50549 whole entry): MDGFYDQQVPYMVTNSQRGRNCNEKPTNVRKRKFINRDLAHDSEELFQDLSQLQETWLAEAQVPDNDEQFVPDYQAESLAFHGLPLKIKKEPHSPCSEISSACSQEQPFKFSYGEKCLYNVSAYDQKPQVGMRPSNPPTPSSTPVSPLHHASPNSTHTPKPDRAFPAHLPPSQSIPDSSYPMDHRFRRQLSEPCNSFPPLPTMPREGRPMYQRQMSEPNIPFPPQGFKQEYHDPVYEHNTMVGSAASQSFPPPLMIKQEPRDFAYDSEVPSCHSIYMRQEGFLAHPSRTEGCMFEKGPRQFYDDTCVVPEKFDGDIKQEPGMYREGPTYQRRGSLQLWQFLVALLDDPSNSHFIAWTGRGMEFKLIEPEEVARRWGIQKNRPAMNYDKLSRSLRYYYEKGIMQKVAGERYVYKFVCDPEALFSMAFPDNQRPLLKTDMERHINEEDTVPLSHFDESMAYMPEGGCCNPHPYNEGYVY
Method in brief: as §1

| Sequence | binding signal (FEV) | binding signal (ETV5) | binding signal (HSF1) | binding signal (SPIC) | binding signal (ELF4) | binding signal (ELK4) | binding signal (ETV2) | binding signal (ELF3) | binding signal (CRX) | binding signal (ETV1) |
| --- | --- | --- | --- | --- | --- | --- | --- | --- | --- | --- |
| TCTGCT | 1.28 fold enrichment (6-mer frequency, TF over GST control) | 1.29 fold enrichment (6-mer frequency, TF over GST control) | 1.33 fold enrichment (6-mer frequency, TF over GST control) | 1.43 fold enrichment (6-mer frequency, TF over GST control) | 1.3 fold enrichment (6-mer frequency, TF over GST control) | 1.57 fold enrichment (6-mer frequency, TF over GST control) | 1.53 fold enrichment (6-mer frequency, TF over GST control) | 1.11 fold enrichment (6-mer frequency, TF over GST control) | 1.33 fold enrichment (6-mer frequency, TF over GST control) | 1.32 fold enrichment (6-mer frequency, TF over GST control) |
| CTACCA | 1.14 fold enrichment (6-mer frequency, TF over GST control) | 1.2 fold enrichment (6-mer frequency, TF over GST control) | 1.24 fold enrichment (6-mer frequency, TF over GST control) | 1.14 fold enrichment (6-mer frequency, TF over GST control) | 1.39 fold enrichment (6-mer frequency, TF over GST control) | 1.24 fold enrichment (6-mer frequency, TF over GST control) | 1.1 fold enrichment (6-mer frequency, TF over GST control) | 1.17 fold enrichment (6-mer frequency, TF over GST control) | 1.09 fold enrichment (6-mer frequency, TF over GST control) | 1.27 fold enrichment (6-mer frequency, TF over GST control) |
| GCTAGC | 1.31 fold enrichment (6-mer frequency, TF over GST control) | 1.24 fold enrichment (6-mer frequency, TF over GST control) | 1.19 fold enrichment (6-mer frequency, TF over GST control) | 1.28 fold enrichment (6-mer frequency, TF over GST control) | 1.3 fold enrichment (6-mer frequency, TF over GST control) | 1.23 fold enrichment (6-mer frequency, TF over GST control) | 1.39 fold enrichment (6-mer frequency, TF over GST control) | 1.2 fold enrichment (6-mer frequency, TF over GST control) | 1.05 fold enrichment (6-mer frequency, TF over GST control) | 1.24 fold enrichment (6-mer frequency, TF over GST control) |
| TTATAT | 1.33 fold enrichment (6-mer frequency, TF over GST control) | 1.26 fold enrichment (6-mer frequency, TF over GST control) | 1.76 fold enrichment (6-mer frequency, TF over GST control) | 1.44 fold enrichment (6-mer frequency, TF over GST control) | 1.34 fold enrichment (6-mer frequency, TF over GST control) | 1.45 fold enrichment (6-mer frequency, TF over GST control) | 1.46 fold enrichment (6-mer frequency, TF over GST control) | 1.44 fold enrichment (6-mer frequency, TF over GST control) | 2.47 fold enrichment (6-mer frequency, TF over GST control) | 1.34 fold enrichment (6-mer frequency, TF over GST control) |
| GACTTC | 3.36 fold enrichment (6-mer frequency, TF over GST control) | 2.51 fold enrichment (6-mer frequency, TF over GST control) | 1.23 fold enrichment (6-mer frequency, TF over GST control) | 2.23 fold enrichment (6-mer frequency, TF over GST control) | 2.28 fold enrichment (6-mer frequency, TF over GST control) | 2.22 fold enrichment (6-mer frequency, TF over GST control) | 2.35 fold enrichment (6-mer frequency, TF over GST control) | 2.29 fold enrichment (6-mer frequency, TF over GST control) | 1.12 fold enrichment (6-mer frequency, TF over GST control) | 2.56 fold enrichment (6-mer frequency, TF over GST control) |
| TTATCC | 1.44 fold enrichment (6-mer frequency, TF over GST control) | 1.45 fold enrichment (6-mer frequency, TF over GST control) | 2.49 fold enrichment (6-mer frequency, TF over GST control) | 1.51 fold enrichment (6-mer frequency, TF over GST control) | 1.33 fold enrichment (6-mer frequency, TF over GST control) | 1.45 fold enrichment (6-mer frequency, TF over GST control) | 1.61 fold enrichment (6-mer frequency, TF over GST control) | 1.41 fold enrichment (6-mer frequency, TF over GST control) | 3.97 fold enrichment (6-mer frequency, TF over GST control) | 1.27 fold enrichment (6-mer frequency, TF over GST control) |
| ACTCGT | 1.2 fold enrichment (6-mer frequency, TF over GST control) | 1.22 fold enrichment (6-mer frequency, TF over GST control) | 1.14 fold enrichment (6-mer frequency, TF over GST control) | 1.16 fold enrichment (6-mer frequency, TF over GST control) | 1.3 fold enrichment (6-mer frequency, TF over GST control) | 1.28 fold enrichment (6-mer frequency, TF over GST control) | 1.21 fold enrichment (6-mer frequency, TF over GST control) | 1.25 fold enrichment (6-mer frequency, TF over GST control) | 1.08 fold enrichment (6-mer frequency, TF over GST control) | 1.13 fold enrichment (6-mer frequency, TF over GST control) |
| TATTAA | 1.14 fold enrichment (6-mer frequency, TF over GST control) | 1.13 fold enrichment (6-mer frequency, TF over GST control) | 1.82 fold enrichment (6-mer frequency, TF over GST control) | 1.12 fold enrichment (6-mer frequency, TF over GST control) | 1.16 fold enrichment (6-mer frequency, TF over GST control) | 1.02 fold enrichment (6-mer frequency, TF over GST control) | 1.09 fold enrichment (6-mer frequency, TF over GST control) | 1.06 fold enrichment (6-mer frequency, TF over GST control) | 2.83 fold enrichment (6-mer frequency, TF over GST control) | 1.14 fold enrichment (6-mer frequency, TF over GST control) |
